This note sets out measurements from PubChem BioAssay (NCI).

Each structure is given as a SMILES string. The panel holds about 83,000 compounds, 20% with a hit somewhere; the sample as a whole holds those more often.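 The endpoint reported here, percent growth, reads 100 for growth as untreated, 0 for no net growth and -100 for all cells dead.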 Values without a mark were called inactive. Activity calls are given as the source filed them. The calls were made as follows: active = growth percent below 10; inactive = the rest.

The assay relates to OVCAR-3 ovarian. In words: NCI-60 one-dose screen, 48 h (100 = growth as untreated, 0 = no growth, -100 = all killed). Conditions: 10 µM unless noted.
As to `COc1cc(NC(=O)NCc2ccco2)ccc1-c1ccc(NC(=O)NCc2ccco2)cc1OC`, the growth was 74%.

With `COc1cnc2c(c1)C(=O)c1c-2n(CCCN2CCC(O)CC2)c(=O)c2cc(F)ccc12`, the growth is -8.34% (active).

As for `CCOC(=O)C1=CCC(n2cc(C)c(=O)[nH]c2=O)O1` (stereo not drawn), the growth was 108%.

On to `CCSc1nc(Nc2ccc(S(=O)(=O)Nc3ccon3)cc2)c(C#N)c(-c2cccc(Br)c2)n1`, for which the growth was 117%.

Regarding `C[C@H]1O[C@@H](O[C@H]2[C@@H](O)C[C@H](O[C@H]3[C@@H](O)C[C@H](O[C@H]4CC[C@]5(C)C6C[C@@H](O)[C@]7(C)[C@@H](C8=CC(=O)OC8)CC[C@]7(O)C6CC[C@@H]5C4)O[C@@H]3C)O[C@@H]2C)C[C@H](O)[C@@H]1O` (stereo partly drawn), the growth was -100% (active).

Consider `Cc1ccc(NC(=O)c2sc3nc4c(cc3c2N)C(=O)CCC4)cc1`, for which the growth is 133%.

Regarding `COc1ccc(-c2nnc3c4[nH]cnc4ncn23)c(OC)c1`, the growth was 13.4%.

For `Cc1ccc(N/N=C(/C(=O)c2ccc(Cl)cc2)c2nc(C)cc(=O)[nH]2)cc1`, the growth is 95.8%.

On to `Cc1ccc(/C=C/C(=O)c2ccc(F)cc2)s1`, for which the growth was 87%.

Take `CNNc1ncnc2c1cnn2-c1ccc(S(N)(=O)=O)cc1`: the growth was 87.7%.

Regarding `OC(c1cc(-c2cccc(Cl)c2)nc2ccccc12)C1CCCCN1` (stereo not drawn), the growth was -13.1% (active).

With `COc1ccc2c(c1)sc1nc(-c3ccc(Br)cc3)cn12`, the growth was 122%.

Turning to `COc1ccccc1NC(=O)c1sc2nc3c(cc2c1N)C(=O)CCC3`, the growth is 87%.
